Screens as filed in PubChem.
FID counter: fluorescent intercalator displacement, NS3 helicase counter-screen; actives 0.17% (n = 290,000); AID 1845; inhibition, % at 7.9 µM; DNA fluorescent intercalator displacement, fluorescence; in the data active means inhibition above about 37%;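 further: higher means more ethidium bromide displaced from hairpin DNA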
PREPL inhibitor: human PREPL enzyme inhibition; recombinant PREPL, fluorescence polarization activity-based probe; inhibition, % at 5.96 µM; actives 0.68% (n = 320,000); AID 2751; in the data active means inhibition above about 43%
MIN6 prolif: induces beta-cell replication in MIN6 cells. MIN6 cells proliferation, ATPlite luminescence, 48 h; cells starved in 0.2% serum; 100% = growth in 10% serum. proliferation, % at 10 µM. actives 0.29% (n = 330,000). AID 2380;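 active means compounds whose signal lies at least 3.5 SD above the mean of all wells on their plate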
RAD52 inh: blocks human RAD52 DNA annealing; P43351; recombinant RAD52 DNA annealing, FRET fluorescence; inhibition, % at 18.7 µM; actives 0.46% (n = 360,000);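 active means every replicate showing at least 50% inhibition; inconclusive means mean inhibition at least 50% but not in every replicate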
RAD54 inh: inhibitors of human RAD54 branch migration; inhibition, % at 10.4 µM; Q92698; actives 0.14% (n = 360,000); RAD54 Holliday junction branch migration, FAM/BHQ fluorescence;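 active means mean normalized replicate activity at least 40 and at least half of replicates scoring 40 or more; inconclusive means only one of the two criteria met; inactive means mean below 40 and under half of replicates reaching 40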;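 further: inhibitors cause a drop in the FAM fluorescence signal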
UBC13 inh: human UBC13 polyubiquitination inhibition; UBC13 polyubiquitin chain formation, TR-FRET; inhibition, % at 20 µM; P61088; AID 485273; actives 0.47% (n = 330,000); in the data active means inhibition above about 45%, passing the limit was not always enough; inconclusive means no clear call, values can overlap the other calls
Target sequence (P61088 whole entry, looked up): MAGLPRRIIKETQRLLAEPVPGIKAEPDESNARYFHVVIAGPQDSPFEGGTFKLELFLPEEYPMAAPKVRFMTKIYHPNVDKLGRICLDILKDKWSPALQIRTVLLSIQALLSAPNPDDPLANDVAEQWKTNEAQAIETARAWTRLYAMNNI
RAD52 DNA ctr: counter-screen for RAD52 inhibitors: DNA binding compounds; shares compounds with RAD52 inh; Salmon sperm DNA/acridine orange FP displacement; actives 8% (n = 1,000); AC50, µM;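 active means fitted half-maximal concentration for signal loss at or below twice the highest dose tested, in every separate run, actives reach about 64 µM in these data; inconclusive means runs disagree, or flat partial signal loss, or poor fit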
Numbers stand for hits; 0 = inactive; ? = inconclusive; - = no result shown. This is a sample that favours compounds with a hit; in the whole collection about 1.3% have one here.

SMILES	FID counter	PREPL inhibitor	MIN6 prolif	RAD52 inh	RAD54 inh	UBC13 inh	RAD52 DNA ctr
CCN(CC)CCNC(=O)CCc1c(C)nc2c(c(C)nn2-c2ccc(C)c(C)c2)c1C	0	-	0	0	0	0	0
CCCCCc1ccc(OCCCC[n+]2ccc(C)cc2)c(CCCCC)c1	37	0	0	66	-	0	0
CN[C@H]1C[C@H]2c3[nH]c4ccc(-c5cccc(C)c5)cc4c3CCN2C[C@H]1[C@H](C)O	-	-	-	58	0	-	0
O=C1Nc2ccccc2SC1=Cc1ccccc1	-	-	-	0	0	-	-
O=C(Nc1ccccc1F)N[C@@H]1CC[C@@H](CCNS(=O)(=O)c2ccc(Cl)cc2)O[C@H]1CO	-	-	-	0	0	-	-
Cc1noc(C)c1NC(=O)N(C)C[C@H]1OCCCC[C@H](C)Oc2ccc(NS(C)(=O)=O)cc2C(=O)N([C@@H](C)CO)C[C@H]1C	-	-	-	-	0	-	-
Cc1cc(C)c(S(=O)(=O)N2CCN(CCN3C(=O)c4cccc5cccc(c45)C3=O)CC2)cc1[N+](=O)[O-]	0	-	-	-	-	-	-
CO[C@@H]1CN(C)C(=O)c2cc(NC(=O)c3ccc(F)cc3)ccc2OC[C@H](C)N(C(C)=O)C[C@H]1C	-	-	-	0	0	-	-
COc1ccc2nc3cc(Cl)ccc3c(Nc3cc(C(C)C)c(O)cc3C)c2c1	0	0	0	0	0	0	-
COc1ccc(/C=C2\SC(=O)N(CCC(=O)Nc3ccccc3)C2=O)cc1OC	0	0	0	-	-	0	-
CSc1ccc2c(c1)C(N1CCN(C)CC1)Cc1ccc(F)cc1S2 (stereo not given)	-	0	0	51	0	0	0
CCCOc1cc(N)ccc1C(=O)OCCN(CC)CC	-	0	0	62	0	0	0
C[n+]1ccccc1COc1ccc(C(C)(C)C)cc1	0	0	0	99	-	0	0
CCN1CCN(c2cc(C)c3cc(NC(=O)c4cnccn4)ccc3n2)CC1	-	0	0	59	0	0	0
Cc1cc(N2CCN(C)CC2)nc2ccc(NC(=S)NCc3cccs3)cc12	0	0	0	63	0	0	0
Cc1cc2[nH]c3c(c[n+](C)c4ccccc34)c2cc1C	64	0	0	104	-	64	8.5µM
COc1ccc(CN(C)C[C@@H]2Oc3c(NS(=O)(=O)c4ccc(Cl)cc4)cccc3C(=O)N([C@@H](C)CO)C[C@H]2C)cc1	-	-	-	0	0	-	-
COc1ccc(NC(=O)Nc2ccc3c(c2)[C@@H]2C[C@@H](CC(=O)N4CCOCC4)O[C@@H](CO)[C@@H]2O3)cc1	-	-	-	-	0	-	-
CC(C)(c1ccccc1)c1ccc(OCCCN2CCNCC2)cc1	0	0	0	57	-	0	0
CC1CCN(CC(=O)Nc2ccc(S(=O)(=O)N3CCCCC3)cc2)CC1	0	0	0	0	0	0	-
CN1CCN(C2CCN(c3ccc(Nc4nnc(Cl)c(Nc5ccccc5S(C)(=O)=O)n4)c(OC(CF)CF)c3)CC2)CC1	-	0	0	51	0	0	0
CN(C)CC/C=C1/c2cc(F)ccc2CSc2ccc(F)cc21	0	0	0	-	-	0	-
CN(C)CCCN(C(=O)c1ccc2c(c1)CCCC2)c1nc2cc3c(cc2s1)OCO3	0	0	0	71	0	0	0
C1CCCCCC(NCCN2CCNCC2)CCCCC1	0	0	0	64	-	0	0
CC1CCCCN1CCNC(=O)c1cc2c(-c3ccccc3F)nn(C)c2s1 (stereo not given)	0	0	0	56	0	0	0
Nc1cc(N)cc(C(=O)c2ccccc2)c1	-	-	-	89	0	-	0
